Source: PubChem (several laboratories)
HIF-2a block – inhibitors of HIF-2a; 786-0 RCC cells HIF-2a reporter, luciferase luminescence, overnight; inhibition, % at 18.8 µM; hit rate 0.72% among 360,000; AID 624352;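 active = inhibition of the luminescence signal of 40% or more relative to plate controls, in a single-dose primary screen at 18.75 µM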
Peg3 promoter – reduces Peg3 promoter-driven luciferase expression in HeLa | HeLa PEG-Prom luciferase reporter, luminescence, overnight | inhibition, % at 20 µM | hit rate 1.7% among 360,000 | AID 588405;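 active = inhibition of at least 50% at 20 µM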
KKLEB tox – CF airway cell cytotoxicity counter-screen. KKLEB CF airway cells viability, ATPlite luminescence, overnight; stronger effect = lower value; cells stimulated with P. aeruginosa culture filtrate. activity change (cytotoxicity), % at 5 µM. hit rate 0.36% among 360,000. AID 602141;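 active = corrected activity change at or below -50% at 5 µM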
Shn3 3UTR inh – Schnurri-3 reporter inhibition in Clone20 osteoblasts | inhibition, % at 12.5 µM | Clone20 osteoblast Shn3 3'UTR firefly luciferase, 24 h | hit rate 0.52% among 360,000 | AID 588674;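 active = mean inhibition of at least 75% with every replicate also reaching 75%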
MITF TRPM1 inh – reduces MITF-dependent TRPM1 promoter luciferase signal. SK-MEL-5 TRPM1 promoter luciferase, 24 h. inhibition, % at 12.5 µM. AID 488899. hit rate 0.83% among 330,000;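 active = mean inhibition across replicates of 60% or more, whatever share of single replicates reaches that level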
CF NFkB block – inhibitors of cystic fibrosis induced NF-kB. KKLEB NF-kB-GFP reporter, PAF-induced, GFP fluorescence overnight. inhibition, % at 5 µM. hit rate 0.86% among 360,000;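 active = at least 50% inhibition at 5 µM, scaled per plate between neutral and stimulator controls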;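 note: PAF is a Pseudomonas aeruginosa culture filtrate used as stimulus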
Mdm2 MdmX conf – confirmation of inhibitors of human Mdm2/MdmX interaction, set 2 | shares compounds with HIF-2a block | SaOS-2 split-luciferase Mdm2/MdmX complementation, luminescence | inhibition, % at 8 µM | hit rate 99% among 740;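 active = mean inhibition of the luminescence signal across two replicates at or above 26 percent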
Target sequence (O15151 whole entry, looked up): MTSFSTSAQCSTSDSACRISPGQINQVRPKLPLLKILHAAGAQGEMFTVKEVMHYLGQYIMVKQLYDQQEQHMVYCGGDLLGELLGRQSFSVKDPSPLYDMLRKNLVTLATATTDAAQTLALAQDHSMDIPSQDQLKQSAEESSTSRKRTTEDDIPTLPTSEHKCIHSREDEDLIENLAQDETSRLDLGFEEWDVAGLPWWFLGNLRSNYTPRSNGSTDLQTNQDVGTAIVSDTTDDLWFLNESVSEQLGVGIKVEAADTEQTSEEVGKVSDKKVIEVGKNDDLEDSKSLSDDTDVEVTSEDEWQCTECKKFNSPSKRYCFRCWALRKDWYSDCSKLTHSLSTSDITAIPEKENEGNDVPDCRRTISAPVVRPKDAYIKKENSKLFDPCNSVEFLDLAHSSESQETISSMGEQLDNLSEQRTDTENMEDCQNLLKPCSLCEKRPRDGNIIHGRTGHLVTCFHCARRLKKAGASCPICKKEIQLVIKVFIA
Target sequence (Q00987 whole entry, looked up): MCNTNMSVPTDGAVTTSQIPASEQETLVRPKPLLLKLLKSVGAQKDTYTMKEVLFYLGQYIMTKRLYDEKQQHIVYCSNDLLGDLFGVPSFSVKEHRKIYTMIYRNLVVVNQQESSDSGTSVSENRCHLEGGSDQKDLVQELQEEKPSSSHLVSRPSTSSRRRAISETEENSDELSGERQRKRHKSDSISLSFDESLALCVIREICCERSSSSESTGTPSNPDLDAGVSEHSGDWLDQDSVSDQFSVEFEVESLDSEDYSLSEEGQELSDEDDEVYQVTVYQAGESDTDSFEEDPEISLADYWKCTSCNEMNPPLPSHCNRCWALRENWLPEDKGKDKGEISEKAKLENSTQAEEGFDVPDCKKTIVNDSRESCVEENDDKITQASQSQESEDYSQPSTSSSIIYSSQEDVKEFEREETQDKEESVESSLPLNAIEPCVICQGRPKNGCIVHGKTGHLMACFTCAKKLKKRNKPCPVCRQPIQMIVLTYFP
HIF-2a inh conf – HIF-2a inhibition, single concentration confirmation; shares compounds with HIF-2a block; 786-0 RCC cells, HIF-2a luciferase reporter luminescence, overnight; inhibition, % at 18.8 µM; hit rate 56% among 1,800; AID 651580;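 active = mean inhibition across four replicates of at least 40 percent at the single tested concentration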
HIF-1a counter – counter-screen for HIF-2a inhibitors: HIF-1a inhibition in MiaPaCa-2 cells; hit rate 72% among 1,800; inhibition, % at 18.8 µM; MiaPaCa-2 HIF-1a luciferase reporter, desferoxamine, overnight; shares compounds with HIF-2a block;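 active = mean inhibition of the reporter signal across four replicates at the single tested dose of 50% or more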
Of the large screens only hits and unclear results are named; the others gave an inactive call (follow-up assays come after a bar, where shown); ! = not confirmed by another sample. Compounds with a hit are over-represented: about 2.8% of the library has one in this group of screens.

CCC(=O)OCCNc1cc(Sc2nc3ccccc3[nH]2)c2nonc2c1[N+](=O)[O-]	HIF-2a block 86, Peg3 promoter 92, KKLEB tox -95, Shn3 3UTR inh 96, MITF TRPM1 inh 72, CF NFkB block 82 | HIF-2a inh conf 84 | HIF-1a counter 84
CC(=NNC(=S)Nc1ccc(C)cc1)c1ccccn1	HIF-2a block 61, Peg3 promoter 74 | HIF-2a inh conf inactive | HIF-1a counter inactive
CC(C)NC(=NCc1ccc(Cl)cc1Cl)Nc1ccccc1	none
O=C1OC(c2ccccc2)(c2ccc3cc(O)ccc3c2)c2ccccc21 (stereo not drawn)	HIF-2a block 40, Peg3 promoter 79 | HIF-2a inh conf inactive | HIF-1a counter 98
Cc1ccc(-n2nnc3c(=O)oc4ccccc4c32)cc1	HIF-2a block 52.0 | HIF-2a inh conf inactive | HIF-1a counter inactive
COc1ccc(CCNC(=S)NC(=O)c2cccc([N+](=O)[O-])c2)cc1OC	none
COc1ccc(Nc2c3c(nc4ccccc24)CCCC3)cc1OC	none
Cc1oc(-c2cccc(Cl)c2)nc1CN1CCC(C(=O)NCCCN2CC(C)CC(C)C2)CC1 (stereo not drawn)	Peg3 promoter 92, MITF TRPM1 inh 96 | Mdm2 MdmX conf 103
Cc1ccc(C(C)(C)C)c(SCC(=O)Nc2nnc(C)s2)c1	none
O=C1C=C(c2ccccc2)C(=O)N1Nc1ccccc1	HIF-2a block 76.9, Peg3 promoter 95.8 | HIF-2a inh conf 55.8 | HIF-1a counter inactive
N=c1nc(SCCC(=O)O)ss1	HIF-2a block 69 | HIF-2a inh conf 73 | HIF-1a counter inactive
O=[N+]([O-])c1ccc(S(=O)(=O)CC(CN2CCCCC2)N2CCCCC2)cc1 (stereo not drawn)	Peg3 promoter 108, MITF TRPM1 inh 81, CF NFkB block 81 | Mdm2 MdmX conf 103
Cc1nc([N+](=O)[O-])c(Br)n1Cc1ccc(Cl)c(Cl)c1	HIF-2a block 70.4, Peg3 promoter 103.7, CF NFkB block 86.3 | HIF-2a inh conf inactive | HIF-1a counter 102.0
Cc1ccc(C2OCC(C)([N+](=O)[O-])CO2)cc1 (stereo not drawn)	none
O=c1c2ccccc2c2ccccc2c(=O)n1Nc1ccccc1	none (no result: MITF TRPM1 inh)
CCCC(=O)OCCNc1cc(Sc2nccn2C)c2nonc2c1[N+](=O)[O-]	HIF-2a block 87, Peg3 promoter 110, Shn3 3UTR inh 95, MITF TRPM1 inh 101 | HIF-2a inh conf 82 | HIF-1a counter 104
N#Cc1ccsc1NC(=O)C1CCN(C(=O)c2ccc(Cl)cc2)CC1	none
CC1(C)Cc2c(c(N3CCOCC3)nc3sc4c(NCCN)ncnc4c23)CO1	HIF-2a block 45.2, Peg3 promoter 99.5, MITF TRPM1 inh 69.5 | HIF-2a inh conf inactive | HIF-1a counter inactive
Cc1[nH]c(C)c(S(=O)(=O)N2CCN(c3ccccc3F)CC2)c1C(=O)N1CCCCC1	none
CSCCC(C(=O)Nc1c(C)cccc1C)N1CCN(c2ccc(F)cc2)CC1 (stereo not drawn)	none (no result: MITF TRPM1 inh)
c1ccc2c(c1)oc1c(NCCN3CCOCC3)ncnc12	none
Cc1c(Nc2cc(Cl)c3nonc3c2[N+](=O)[O-])c(=O)n(-c2ccccc2)n1C	HIF-2a block 98, Peg3 promoter 105, KKLEB tox -56, Shn3 3UTR inh 96, MITF TRPM1 inh 102, CF NFkB block 94 | Mdm2 MdmX conf 103 | HIF-2a inh conf 99 | HIF-1a counter 105
CC(=O)Oc1ccc(Cn2c(C)c(C(=O)NC3CC3)sc2=O)cc1	none (no result: MITF TRPM1 inh)
COC(=O)[C@]12CCCCC=C1N(CCC1=CCCCC1)C(=O)[C@H](CC(=O)N1CCOCC1)C2	none (no result: Peg3 promoter, KKLEB tox, Shn3 3UTR inh, MITF TRPM1 inh, CF NFkB block)
CCCCn1c(=O)[nH]c(=O)c2c1nc(Cn1ncc(Cl)c(Cl)c1=O)n2CCC	HIF-2a block 95.9, Peg3 promoter 103.6, KKLEB tox -80.7, Shn3 3UTR inh 98.0, MITF TRPM1 inh 92.1, CF NFkB block 103.4 | Mdm2 MdmX conf 103.5 | HIF-2a inh conf 71.2 | HIF-1a counter 97.4
CCOC(=O)N1CCN(S(=O)(=O)c2ccc(C(=O)Nc3sc4c(c3C(=O)OC)CCN(C)C4)cc2)CC1	HIF-2a block 60.8, Peg3 promoter 110.4 | HIF-2a inh conf inactive | HIF-1a counter 90.4
COc1cccc(C(=O)NCCS(=O)(=O)N2CCC(C)CC2)c1	none
O=C(C[C@@H]1C/C=C\C[C@@H](Cc2ccc(F)cc2)C(=O)OCCNC1=O)N[C@H](CO)Cc1ccccc1	none
Cc1ccc(C(C)C)c(OCc2ccc(-c3nnco3)cc2)c1	HIF-2a block 69.1 | HIF-2a inh conf 70.9 | HIF-1a counter inactive
CN1CCN(Cc2nc3ccccc3c(=O)n2Cc2nc(-c3ccc4ccccc4c3)cs2)CC1	HIF-2a block 62.4, Peg3 promoter 105.3, Shn3 3UTR inh 92.9!, MITF TRPM1 inh 88.1 | HIF-2a inh conf inactive | HIF-1a counter 105.8
O=C(N/N=C\c1ccccc1)c1ccccc1-n1cccc1	none
CN(C)/C=C/c1c([N+](=O)[O-])c2ccc(O)cc2n1-c1ccccc1	Peg3 promoter 51.8, CF NFkB block 83.6 | Mdm2 MdmX conf 90.2
O=C(O)c1ccc(NC2=C(Cl)C(=O)c3ccccc3C2=O)cc1	HIF-2a block 93.9, Peg3 promoter 108.8, KKLEB tox -88.9, Shn3 3UTR inh 95.2, MITF TRPM1 inh 96.3, CF NFkB block 92.4 | Mdm2 MdmX conf 101.3
Cc1ccc(-n2ncc(Br)c(Br)c2=O)cc1	HIF-2a block 92, Peg3 promoter 102, Shn3 3UTR inh 96, MITF TRPM1 inh 83, CF NFkB block 69 | HIF-2a inh conf 99 | HIF-1a counter 102
O=C(NC1CC1)C1CCN(S(=O)(=O)c2ccc(Cl)c([N+](=O)[O-])c2)CC1	MITF TRPM1 inh 75.2 | Mdm2 MdmX conf 102.2
CC(C)C(N)c1csc(NC(=O)Nc2ccccc2C(C)(C)C)n1 (stereo not drawn)	none (no result: MITF TRPM1 inh)
CCCc1nnc(NC(=O)c2nc(S(=O)(=O)Cc3cccc(C)c3)ncc2Cl)s1	HIF-2a block 69, Peg3 promoter 109, KKLEB tox -90, Shn3 3UTR inh 93, MITF TRPM1 inh 78, CF NFkB block 94 | HIF-2a inh conf inactive | HIF-1a counter 106
COc1ccc(OC)c(C(C[N+](=O)[O-])c2c(C)cc3ccccn23)c1 (stereo not drawn)	HIF-2a block 44 | HIF-2a inh conf inactive | HIF-1a counter inactive
